In ChEMBL document CHEMBL3988442, “University of Dundee, Small-Polar-MMV Screening Library” (2021):

What was measured:
[1] = biological target: T1, Aspartate--tRNA(Asp/Asn) ligase (Mycobacterium tuberculosis (strain ATCC 25618 / H37Rv)) (UniProt P9WFW3); experiment: Assay for Asp RNA synthetase-1 from Mycobacterium tuberculosis; assay type: functional; design: scale not given: direction of the effect not stated beside the values; conditions: 30 µM; further: in the data most compounds retested in dose-response had high values
T1 sequence (whole entry): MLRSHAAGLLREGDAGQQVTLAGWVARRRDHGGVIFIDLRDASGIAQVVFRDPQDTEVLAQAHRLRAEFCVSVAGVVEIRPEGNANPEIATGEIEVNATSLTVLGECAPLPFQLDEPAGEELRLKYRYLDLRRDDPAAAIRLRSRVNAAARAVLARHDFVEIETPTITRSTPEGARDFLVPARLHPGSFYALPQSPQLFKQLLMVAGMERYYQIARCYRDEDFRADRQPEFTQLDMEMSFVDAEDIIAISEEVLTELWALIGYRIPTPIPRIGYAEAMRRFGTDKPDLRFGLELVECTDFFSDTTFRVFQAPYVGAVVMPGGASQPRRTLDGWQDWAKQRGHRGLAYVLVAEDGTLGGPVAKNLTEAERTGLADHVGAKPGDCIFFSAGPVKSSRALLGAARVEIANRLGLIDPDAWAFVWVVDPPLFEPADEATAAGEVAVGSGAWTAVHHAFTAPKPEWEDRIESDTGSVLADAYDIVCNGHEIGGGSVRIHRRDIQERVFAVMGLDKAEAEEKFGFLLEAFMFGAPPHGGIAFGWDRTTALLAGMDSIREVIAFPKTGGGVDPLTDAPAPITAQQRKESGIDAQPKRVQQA

[2] = biological target: Shiga toxin 2 (Escherichia coli O157:H7) (UniProt P09385+P09386); experiment: E. coli 0.157:H7 Shiga Toxin SOP - stx2 screening assay; assay type: functional; design: scale not given: direction of the effect not stated beside the values; conditions: 30 µM

SMILES	Percent Effect [1]	Percent Effect [2]
COc1ccc(CN2CCC[C@@H]3CN(C(=O)c4ccco4)C[C@@H]32)cc1	5.87%	0.332%
Cc1cnn(CC2CCCCN2Cc2noc(C3CC3)n2)c1 (centres undefined)	-2.57%	26.8%
Cn1ccnc1COc1ccc(CO)cc1	1.33%	-14.5%
COCCC(=O)N1CC[C@@H](N(C)C)[C@@H]1Cc1ccccc1	-3.16%	2.6%
CCC(=O)NCCc1cc(N2CCN(C(C)=O)CC2)nc(C2CC2)n1	-0.432%	-2.36%
Cc1cc(C)n(CC2CCCN2C(=O)CCCc2ccccn2)n1 (centres undefined)	-1.59%	31.8%
CCn1cc(C(=O)N2CCCC(c3[nH]ncc3S(C)(=O)=O)C2)cn1 (centres undefined)	-3.25%	-8.37%
c1ccc(C2CCN(c3cncc(-n4cccn4)n3)CC2)cc1	-0.999%	-5.12%
N#Cc1ccc(OC2CCN(C(=O)c3ccc4c(c3)OCO4)CC2)nc1	-8.83%	-32.6%
CCC1CN(c2nnc(C)c(C)c2C#N)CCO1 (centres undefined)	0.1%	11.9%
c1ncn(CC2CN(Cc3noc(C4CC4)n3)CCO2)n1 (centres undefined)	0.367%	-20.8%
COCCOc1ccc(NC(=O)C2CCCN(C(N)=O)C2)cn1 (centres undefined)	-2.23%	-2.19%
Cc1nc(CN2C[C@@H]3CN(C(=O)c4cnccn4)C[C@@H]3C2)cs1	-0.661%	1.79%
CC(NCc1cccnc1)c1ccc(OCC(=O)NC2CC2)cc1 (centres undefined)	4.26%	-1.84%
C[C@@H]1C(=O)NC[C@H]2CN(CCc3ccccc3)C[C@H]21	4.21%	-4.99%
O=C1CN(Cc2nnc(-c3ccc(Br)o3)o2)CCN1	-1.11%	-65.1%
COc1ccc(CN(Cc2cncn2C)CC2CCCO2)c(OC)c1 (centres undefined)	7.91%	11.4%
COCc1noc(C2(c3ccc(Br)cc3)CCOCC2)n1	0.524%	-0.633%
CCNC(=O)[C@@H]1C[C@@H](NC(=O)Cc2ccccn2)CN1CCCSC	-0.228%	-40.5%
COCC1CC2(CCN(Cc3ccc(OC)cc3)CC2)CN1C(C)C (centres undefined)	-1.24%	1.66%
O=C(CN1CCCC1Cn1cccn1)NC1CCOCC1 (centres undefined)	-1.71%	13.3%
CNS(=O)(=O)c1cccc(CNc2ccc(C(F)(F)F)nn2)c1	-3.88%	14.2%
COc1c(C2CCCN2C(=O)c2cncnc2C)c(C)nn1C (centres undefined)	4.44%	-11.2%
CNC(=O)Cc1ccc(NC(=O)NC(C)C(C)C)cc1 (centres undefined)	-6.08%	-0.988%

SMILES	Percent Effect [1]	Percent Effect [2]
NCCn1nc(C2CCN(C(=O)CC3CCCCC3)C2)c2nccnc21 (centres undefined)	1.37%	-31.7%
Cc1noc2ncc(C(=O)NCC3CCOC3)cc12 (centres undefined)	-2.88%	16.2%
CCNc1cc2c(nn1)CCN(C(=O)c1cc3nc(C)ccc3o1)C2	-4.95%	-51.6%
O=C1CCC(C(=O)NCc2nn(-c3ccccc3)c3c2CCC3)CN1 (centres undefined)	-2.23%	-54.3%
COCC1CN(Cc2ccc(C)o2)Cc2nnn(CC3CC3)c21 (centres undefined)	-0.416%	-35.9%
COCC(=O)N1CCC(c2nc3ccc(N4CCCC4)cn3n2)CC1	-0.957%	-26.9%
O=C1[C@H]2CC[C@H](CN(S(=O)(=O)c3ccccc3)C2)N1Cc1cscn1	1.23%	-25.8%
Cn1cc(NS(=O)(=O)c2ccc(OC(F)(F)F)cc2)ccc1=O	51.5%	-3.73%
CCn1ncc2c1CCCC2NCC1=Cc2ccccc2OC1 (centres undefined)	4.82%	-23.2%
COCC1CC2(CCN(C(=O)c3cccn3C)CC2)CN1C(C)C (centres undefined)	-3.53%	-6.37%
CCN(CC1CCOC1)C(=O)Nc1ccc(N2CCCC2)nc1 (centres undefined)	0.3%	1.73%
O=C(Nc1cc(F)ccc1OCC1CCCO1)N1CCCC1 (centres undefined)	-3.7%	0.98%
CS(=O)(=O)NCC1CCCN(C(=O)COCc2ccccc2)C1 (centres undefined)	-6.12%	-16.5%
CC(C)c1cc(N2CCC(N)CC2)n2nccc2n1	-0.232%	19.8%
Fc1ccc(-c2nnc(CN3CCn4c(nnc4C4CC4)C3)o2)cc1	3.19%	-26.1%
Cc1nc(N2CCCC2)nc2c1CCN(C(=O)C1CCCC1)CC2	0.726%	-9.64%
Cc1cc(N2CCCCCC2)n2nc(C)c(C)c2n1	0.167%	19.6%
CCn1cc(NC(=O)CCc2ccc3c(c2)OCCCO3)cn1	-3.45%	-47.1%
CN(C)CCN1CCCC12CCN(C(=O)c1cccn1C)CC2	-5.96%	-0.241%
CC(CNC(=O)c1ccc(Cl)cc1I)N1CCCC1 (centres undefined)	-0.881%	-18.5%
Cc1cc(NC(=O)CCN2CCCC2Cn2cncn2)no1 (centres undefined)	-2.02%	-32.1%
CCc1ncncc1C(=O)N1CCOC(c2nc(C)n[nH]2)C1 (centres undefined)	-4.06%	0.443%
Cc1cc(C)n(CC2CCCN2CC(=O)N(C)Cc2cnn(C)c2)n1 (centres undefined)	-0.211%	21.8%
